# Sampled rows, rich in hits. Any-hit rate of the full collection: about 11%.
# USP28 block: inhibitors of human USP28 deubiquitinase; 3% of 47,000 active; Q96RU2; inhibition, % at 25 µM; purified USP28, Ub-rhodamine cleavage fluorescence, 30 min
# USP30 block: human USP30 deubiquitinase inhibition; Q70CQ3; purified USP30, Ub-rhodamine cleavage fluorescence; 5.3% of 47,000 active; inhibition, % at 25 µM
# USP17 inh: human USP17-like deubiquitinase inhibition. A8MUK1. purified USP17, Ub-rhodamine cleavage fluorescence, 3 h. inhibition, % at 50 µM. 6.5% of 47,000 active. AID 1645855
# * hit, by the source's call. No stated cut-off is given here; in the data, active means inhibition above about 30%; inactive means the rest.
SMILES,USP28 block,USP30 block,USP17 inh
Cc1csc2ncc(C(=O)NCCc3ccc(Cl)cc3)c(=O)n12,14,26,37*
Cc1cc(C)c(C(=O)CSc2nnc(-c3cccnc3)n2C)cc1C,-2,2,0
O=C(CC1N=C(N2CCN(c3ccccc3)CC2)NC1=O)Nc1ccc(Cl)cc1 (configuration not stated),0,2,0
Cc1cccc(C(=O)Nc2ccc3c(c2)nc(CCN2CCCCC2)n3C)c1,-13,-20,-14
O=C(O)c1ccccc1C(=O)Nc1ccc(SC(C(=O)Nc2ccccc2F)c2ccccc2)cc1 (configuration not stated),3,19,-3
CC(=O)c1cccc(NC(=O)c2ccc(OC3CSC3)cc2)c1,15,19,13
COc1cc(O)c2c(c1CC=C(C)C)OC(c1ccc(O)cc1)CC2=O (configuration not stated),2,-30,-46
COc1ccccc1NS(=O)(=O)c1cccc(NS(=O)(=O)c2cc(/C=C/C(=O)O)cc(OC)c2OC)c1,11,12,-1
CCN(CC)C(=O)Cn1cc(S(=O)(=O)Cc2ccccc2Cl)c2ccccc21,16,18,38*
NC(=O)c1ccc(NC(=O)Cc2cc(-c3ccc(F)cc3)on2)cc1,-8,-41,39*
Clc1ccc2oc(-c3cccs3)nc2c1,4,10,5
COc1ccc(OCc2nn3c(-c4ccccc4Cl)nnc3s2)cc1,19,32*,22
COc1cc(-n2cnc3cc(C(=O)NCCN4CCOCC4)ccc32)cc(OC)c1OC,3,0,8
CC1CCN(C(=O)c2ccc(-n3cc(CNC(=O)C(C)C)cn3)cc2)CC1,0,-2,-1
CC(C)c1cc2c(c(O)c1O)[C@@]13CCCC(C)(C)[C@@H]1C[C@@H]2OC3=O,33*,11,74*
